Source: PubChem BioAssay (Tox21)
Several values for one entry are separate records, joined by “and”; a condition that tells them apart may be missing. Equal entries are not always repeated. Records with an inconclusive call do not appear. A call without a number means that no potency is given here. Where a structure was tested more than once in an assay, its records may differ in their call. Activity calls are given as the source filed them. Unless noted, calls come from the whole dose curve; as a rule, active = well fitted curve in the direction sought with a large enough effect in the repeat runs; inconclusive = weak or mixed curves; inactive = no such curve, though single readings can be large; an effect the other way counts as inactive or inconclusive.

How the values were obtained:
[1] = qHTS assay to identify small molecule agonists of the hypoxia (HIF-1) signaling pathway - cell viability counter screen (AID 1224844; calls by dose curve; note: nearly all actives have a fitted effect of over 50% in size; note: potency is the fitted concentration of half-maximal effect)
How it was run: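 Viability counter screen: HRE-bla ME-180 cells plated 5 hrs before compound addition, treated 17 hrs at 37C and 5% CO2, then CellTiter-Glo added after the FRET reporter read; luminescence after 30 min.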

[2] = qHTS assay to identify small molecule agonists of H2AX (AID 1224845; active = well fitted activation curve with a large enough effect in the signal ratio in the repeat runs, not every such curve was filed as active; the % refers to the signal ratio; note: potency is the fitted concentration of half-maximal effect)
How it was run: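 Phospho-H2AX Ser139 measured by HTRF (ex 320 nm; em 665 and 620 nm) after 24 hr antibody incubation. Compounds, 15 concentrations, 0.76% DMSO, were applied to CHO-K1 cells for 3hr at 37C before lysis.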

[3] = qHTS RealTime-Glo MT Cell Viability Assay in HepG2 cells - 24 hour (AID 1224867); note: nearly all actives have a fitted effect of over 50% in size; note: potency is the fitted concentration of half-maximal effect
How it was run: (§1)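 HepG2 cells (600/well) were dispensed with RealTime-Glo reagents, incubated 5 h at 37 °C, then treated with compounds in DMSO for up to 40 h. Nonlytic NanoLuc luminescence reflecting viable cells was read at each stated time point.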

[4] = qHTS RealTime-Glo MT Cell Viability Assay in HEK293 cells - 32 hour (AID 1224868); note: nearly all actives have a fitted effect of over 50% in size; note: potency is the fitted concentration of half-maximal effect
How it was run: (§2)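 HEK293 cells seeded with NanoLuc/prosubstrate reagent, rested 5 h at 37 C, then dosed and kept at 37 C up to 40 h. Nonlytic real-time luminescence from viable cells read at 0, 8, 16, 24, 32 and 40 h.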

[5] = A CellTox Green Cytotoxicity Assay to monitor cytotoxicity in HEK293 cells - 0 hour (AID 1224869); note: nearly all actives have a fitted effect of over 50% in size
How it was run: (§3)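 Dead-cell fluorescence measured kinetically: asymmetric cyanine dye, HEK293, 600 cells/well, 5 h settle, 23 nL cpd/DMSO, 37 C, reads 0–40 h every 8 h.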

[6] = qHTS RealTime-Glo MT Cell Viability Assay in HepG2 cells - 40 hour (AID 1224870); note: nearly all actives have a fitted effect of over 50% in size; note: potency is the fitted concentration of half-maximal effect
How it was run: (§4)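 Real-time viability: cells seeded at 600 per well together with NanoLuc and cell-permeant prosubstrate, compounds added after 5 h incubation. Luminescence tracked at 0, 8, 16, 24, 32 and 40 h of exposure.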

[7] = A CellTox Green Cytotoxicity Assay to monitor cytotoxicity in HEK293 cells - 40 hour (AID 1224871); note: nearly all actives have a fitted effect of over 45% in size; note: potency is the fitted concentration of half-maximal effect
How it was run: as §3

[8] = qHTS RealTime-Glo MT Cell Viability Assay in HEK293 cells - 16 hour (AID 1224872); note: nearly all actives have a fitted effect of over 50% in size; note: potency is the fitted concentration of half-maximal effect
How it was run: as §2

[9] = qHTS RealTime-Glo MT Cell Viability Assay in HepG2 cells - 8 hour (AID 1224873); note: nearly all actives have a fitted effect of over 55% in size; note: potency is the fitted concentration of half-maximal effect
How it was run: as §4

[10] = qHTS RealTime-Glo MT Cell Viability Assay in HEK293 cells - 40 hour (AID 1224874); details: RealTime-Glo luminescence; max response: stronger effect = lower value; note: nearly all actives have a fitted effect of over 50% in size; note: potency is the fitted concentration of half-maximal effect
How it was run: (§5)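 600 HEK293 cells per well, dispensed already mixed with RealTime-Glo MT reagents. Compound dosing came 5 h later. The same wells were read for luminescence at 0, 8, 16, 24, 32 and 40 h of exposure at 37 C.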

[11] = A CellTox Green Cytotoxicity Assay to monitor cytotoxicity in HEK293 cells - 24 hour (AID 1224875); note: nearly all actives have a fitted effect of over 45% in size; note: potency is the fitted concentration of half-maximal effect
How it was run: as §3

[12] = A CellTox Green Cytotoxicity Assay to monitor cytotoxicity in HepG2 cells - 16 hour (AID 1224876); note: nearly all actives have a fitted effect of over 45% in size; note: potency is the fitted concentration of half-maximal effect
How it was run: (§6)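 First, HepG2 cells (600/well) mixed with reagent were plated; second, after 5 h at 37 C they received compounds via pintool; third, fluorescence was measured at 0 h through 40 h at 8 h intervals.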

[13] = qHTS RealTime-Glo MT Cell Viability Assay in HepG2 cells - 32 hour (AID 1224877); note: nearly all actives have a fitted effect of over 55% in size; note: potency is the fitted concentration of half-maximal effect
How it was run: as §1

[14] = A CellTox Green Cytotoxicity Assay to monitor cytotoxicity in HepG2 cells - 24 hour (AID 1224878); note: nearly all actives have a fitted effect of over 45% in size; note: potency is the fitted concentration of half-maximal effect
How it was run: as §6

[15] = A CellTox Green Cytotoxicity Assay to monitor cytotoxicity in HepG2 cells - 40 hour (AID 1224879); note: nearly all actives have a fitted effect of over 40% in size; note: potency is the fitted concentration of half-maximal effect
How it was run: as §6

[16] = qHTS RealTime-Glo MT Cell Viability Assay in HEK293 cells - 0 hour (AID 1224880)
How it was run: as §5

[17] = qHTS assay to identify small molecule agonists of H2AX - cell viability counter screen (AID 1224847; calls by dose curve; note: nearly all actives have a fitted effect of over 30% in size; note: potency is the fitted concentration of half-maximal effect)
How it was run: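 Compounds tested at 15 concentrations were incubated 3 hr at 37C with wild-type CHO-K1 cells; cellular ATP-based luminescence (CellTiter-Glo) indicated viability.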

[18] = qHTS assay to identify small molecule antagonists of the estrogen related receptor (ERR) signaling pathway from Tox21 library (AID 1224848); note: nearly all actives have a fitted effect of over 50% in size; note: potency is the fitted concentration of half-maximal effect
How it was run: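 ERR cell line, 2,000 cells/well. 6 h settle, then compound (DMSO) added; 18 h at 37 C; ONE-Glo luminescence after 30 min RT.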

[19] = qHTS assay to identify small molecule agonists of the estrogen related receptor (ERR) signaling pathway from Tox21 library (AID 1224849; calls by dose curve; note: nearly all actives have a fitted effect of over 15% in size); details: ERR reporter cell line, ONE-Glo luciferase, 18 h
How it was run: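 Quantitative HTS in agonist format: NTP ERR cell line, compounds transferred in DMSO after 6 h plating, 18 h incubation at 37 C, ONE-Glo luminescence endpoint.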

[20] = qHTS assay to identify small molecule agonists of the hypoxia (HIF-1) signaling pathway (AID 1224846; active = well fitted activation curve with a large enough effect in the signal ratio in the repeat runs, not every such curve was filed as active; the % refers to the signal ratio)
How it was run: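 Agonist mode reporter screen. ME-180 cells stably expressing bla under HRE control received test compounds in DMSO for 17 hrs (37C, 5% CO2), and beta-lactamase activity was then detected with the CCF4-AM FRET substrate.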

## COCc1cnc(C2=NC(C)(C(C)C)C(=O)N2)c(C(=O)O)c1 (stereo not given)
[1]
  Potency: inactive
[2]
  Potency: inactive
[3]
  Potency: inactive
[4]
  Potency: inactive
[5]
  Potency: inactive
[6]
  Potency: inactive
[7]
  Potency: inactive
[8]
  Potency: inactive
[9]
  Potency: inactive
[10]
  max response: 9.64% (inactive)
[11]
  Potency: inactive
[12]
  Potency: inactive
[13]
  Potency: inactive
[14]
  Potency: inactive
[15]
  Potency: inactive
[16]
  outcome: inactive

## Cc1ccccc1
[1]
  Potency: inactive
[2]
  Potency: inactive
[17]
  Potency: inactive
[3]
  Potency: inactive
[5]
  Potency: inactive
[6]
  Potency: inactive
[7]
  Potency: inactive
[8]
  Potency: inactive
[9]
  Potency: inactive
[10]
  max response: 11.7% (inactive)
[11]
  Potency: inactive
[12]
  Potency: inactive
[13]
  Potency: inactive
[14]
  Potency: inactive
[15]
  Potency: inactive
[16]
  outcome: inactive

## O=[N+]([O-])O[C@H]1CO[C@H]2[C@@H]1OC[C@H]2O[N+](=O)[O-]
[1]
  Potency: inactive
[2]
  Potency: inactive
[18]
  Potency: inactive
[19]; at 42.5 µM (top of the series)
  activity change, positive = activation: 4.43% (inactive)
[3]
  Potency: inactive
[5]
  Potency: inactive
[6]
  Potency: inactive
[7]
  Potency: inactive
[8]
  Potency: inactive
[9]
  Potency: inactive
[10]
  max response: 6.05% (inactive)
[11]
  Potency: inactive
[12]
  Potency: inactive
[13]
  Potency: inactive
[14]
  Potency: inactive
[15]
  Potency: inactive
[16]
  outcome: inactive

## Nc1ccc2c(c1)Cc1ccccc1-2
[1]
  Potency: inactive
[20]
  outcome: inactive
[18]
  Potency: inactive
[19]; at 92.4 µM (top of the series)
  activity change, positive = activation: -8.59% (active)
[3]
  Potency: inactive
[5]
  Potency: inactive
[6]
  Potency: inactive
[7]
  Potency: inactive
[9]
  Potency: inactive
[11]
  Potency: inactive
[12]
  Potency: inactive
[13]
  Potency: inactive
[14]
  Potency: inactive
[16]
  outcome: inactive

## CCCCCCCCCCCC[N+](C)(C)CCOc1ccccc1
[1]
  Potency: 24.6 µM (active) and inactive
[17]
  Potency: 89.8 µM (active) and 49.2 µM (active)
[18]
  Potency: 19.3 µM (active) and 21.1 µM (active)
[19]; at 42.5 µM (top of the series)
  activity change, positive = activation: -65.5% (inactive)
[19]; at 92.4 µM (top of the series)
  activity change, positive = activation: -76.3% (inactive)
[3]
  Potency: 21.9 µM (active) and 9.52 µM (active)
[4]
  Potency: 7.76 µM (active) and 9.52 µM (active)
[5]
  Potency: inactive
[6]
  Potency: 19.5 µM (active) and 6.01 µM (active)
[7]
  Potency: 19.5 µM (active) and 23.9 µM (active)
[8]
  Potency: 19.5 µM (active) and 19 µM (active)
[9]
  Potency: 55 µM (active) and 23.9 µM (active)
[10]
  Potency: 6.92 µM (active) and 9.52 µM (active)
[12]
  Potency: 24.6 µM (active) and 19 µM (active)
[13]
  Potency: 19.5 µM (active) and 7.56 µM (active)
[14]
  Potency: 15.5 µM (active) and 8.49 µM (active)
[15]
  Potency: 12.3 µM (active) and 6.74 µM (active)
[16]
  outcome: inactive

## CCCC[N+]1(C)[C@@H]2CC(OC(=O)[C@H](CO)c3ccccc3)C[C@H]1[C@@H]1O[C@@H]12 (stereo not given in full)
[1]
  Potency: inactive
[2]
  Potency: inactive
[17]
  Potency: inactive
[3]
  Potency: inactive
[5]
  Potency: inactive
[6]
  Potency: inactive
[7]
  Potency: inactive
[8]
  Potency: inactive
[9]
  Potency: inactive
[10]
  max response: 2.06% (inactive)
[11]
  Potency: inactive
[12]
  Potency: inactive
[13]
  Potency: inactive
[14]
  Potency: inactive
[15]
  Potency: inactive
[16]
  outcome: inactive

## [Cl-].[Cl-].[Hg+2]
[1]
  Potency: 43.5 µM (active)
[2]
  Potency: 1.26 µM (active) and 1.42 µM (active)
[17]
  Potency: 17.8 µM (active) and 7.13 µM (active)
[3]
  Potency: 48.8 µM (active) and 3.47 µM (active)
[5]
  Potency: inactive
[6]
  Potency: 3.89 µM (active)
[7]
  Potency: 21.8 µM (active) and 3.89 µM (active)
[9]
  Potency: 48.8 µM (active) and 3.89 µM (active)
[10]
  Potency: 2.45 µM (active)
[11]
  Potency: 21.8 µM (active) and 8.71 µM (active)
[12]
  Potency: 38.7 µM (active) and 3.89 µM (active)
[13]
  Potency: 54.7 µM (active) and 3.47 µM (active)
[14]
  Potency: 24.4 µM (active) and 3.89 µM (active)
[16]
  outcome: inactive

## O=[N+]([O-])/C=C/c1ccccc1
[1]
  Potency: 24.9 µM (active) and 54.9 µM (active)
[2]
  Potency: 20.1 µM (active)
[18]
  Potency: 22 µM (active)
[19]; at 92.4 µM (top of the series)
  activity change, positive = activation: -76.3% (inactive) and -54.1% (inactive)
[3]
  Potency: 44.4 µM (active) and 19.5 µM (active)
[4]
  Potency: 7.03 µM (active) and 13.8 µM (active)
[5]
  Potency: inactive
[6]
  Potency: 19.8 µM (active) and 13.8 µM (active)
[8]
  Potency: 4.98 µM (active) and 12.3 µM (active)
[9]
  Potency: 49.8 µM (active)
[10]
  Potency: 6.27 µM (active) and 15.5 µM (active)
[11]
  Potency: inactive
[12]
  Potency: 55.8 µM (active)
[13]
  Potency: 22.2 µM (active) and 17.4 µM (active)
[14]
  Potency: 22.2 µM (active)
[15]
  Potency: 12.5 µM (active)
[16]
  outcome: inactive

## CCOc1cccc(C2(N3CCN(c4ccccc4)CC3)CCC(C)CC2)c1 (stereo not given)
[1]
  Potency: inactive
[2]
  Potency: inactive
[17]
  Potency: inactive
[3]
  Potency: inactive
[5]
  Potency: inactive
[6]
  Potency: inactive
[7]
  Potency: inactive
[8]
  Potency: inactive
[9]
  Potency: inactive
[10]
  max response: -7.17% (inactive)
[11]
  Potency: inactive
[12]
  Potency: inactive
[13]
  Potency: inactive
[14]
  Potency: inactive
[15]
  Potency: inactive
[16]
  outcome: inactive

## O=S(=O)(Cl)Cl
[1]
  Potency: inactive
[2]
  Potency: inactive
[17]
  Potency: inactive
[3]
  Potency: inactive
[5]
  Potency: inactive
[6]
  Potency: inactive
[7]
  Potency: inactive
[8]
  Potency: inactive
[9]
  Potency: inactive
[10]
  max response: 15.4% (inactive)
[12]
  Potency: inactive
[13]
  Potency: inactive
[14]
  Potency: inactive
[15]
  Potency: inactive
[16]
  outcome: inactive

## C=CCN1C[C@H](C)N([C@H](c2ccc(C(=O)N(CC)CC)cc2)c2cccc(OC)c2)C[C@H]1C
[1]
  Potency: inactive
[2]
  Potency: inactive
[19]; at 42.5 µM (top of the series)
  activity change, positive = activation: -5.94% (inactive)
[3]
  Potency: inactive
[4]
  Potency: 19 µM (active)
[5]
  Potency: inactive
[6]
  Potency: inactive
[9]
  Potency: inactive
[10]
  Potency: 19 µM (active)
[12]
  Potency: inactive
[13]
  Potency: inactive
[14]
  Potency: inactive
[16]
  outcome: inactive

## CC(C)(C#N)C(C)(C)C#N
[1]
  Potency: inactive
[2]
  Potency: inactive
[18]
  Potency: inactive
[19]; at 92.4 µM (top of the series)
  activity change, positive = activation: -14.1% (inactive)
[3]
  Potency: inactive
[4]
  Potency: inactive
[5]
  Potency: inactive
[6]
  Potency: inactive
[7]
  Potency: inactive
[8]
  Potency: inactive
[9]
  Potency: inactive
[10]
  max response: 1.19% (inactive)
[11]
  Potency: inactive
[12]
  Potency: inactive
[13]
  Potency: inactive
[14]
  Potency: inactive
[15]
  Potency: inactive
[16]
  outcome: inactive
